From PubChem BioAssay
12-LOX inh = blocks human arachidonate 12S-lipoxygenase | P18054 | purified 12hLO, xylenol orange hydroperoxide absorbance | Potency, µM (highest dose often 108 µM), most hits filed as inhibitors | actives 1.1% (n = 580,000)
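Purified human 12hLO (150 nM final) in 25 mM Hepes, 0.01% Triton X-100, pH 7.0 was preincubated 15 min at room temperature with compound. Then 40 uM arachidonic acid was added, 30 min. Hydroperoxide was read by Fe-XO absorbance ratio 573/405 nm.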
TRPML1 ag = activates the human TRPML1 channel. activation, % (test concentration not listed). actives 0.12% (n = 410,000). TRPML1-expressing cells, Ca2+ dye fluorescence, FDSS. Q9GZU1; in the data active = activation above about 50%; inconclusive = mostly about 30% to 49%
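Tetracycline-induced TRPML1-DL cells are seeded and incubated overnight before loading with a no-wash Ca2+ dye and quencher. Agonist activity is taken from the 110 s fluorescence read following compound pin-transfer on an FDSS, before EC80 54-4 challenge.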
TRPML1 inh = inhibitors of human TRPML1 channel. activity change, negative = inhibition, % (test concentration not listed). AID 624415. actives 0.02% (n = 390,000). TRPML1-inducible cells, Ca2+ dye fluorescence, FDSS; stronger effect = lower value; inhibition of EC80 agonist-evoked calcium signal. Q9GZU1; in the data active = activity change below about -50%; inconclusive = between about -30% and that limit;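 also: stimulus is agonist 54-4 at its EC80 concentration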
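Tet-induced TRPML1-DL cells loaded with Ca8 no-wash calcium dye were read kinetically on FDSS. Compound addition was followed by EC80 agonist 54-4 (4 uM final); inhibition was read over 110 s.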
GRP78 ERSR act = induces the endoplasmic reticulum stress response in human glioma cells; U87-MG GRP78 promoter luciferase reporter, 16 h; Potency, µM, actives largely listed as activators; actives 0.02% (n = 420,000); AID 602332; also: series mostly up to about 76 µM; nearly all actives have a fitted effect of over 35% in size
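Stably transfected U87-MG glioma cells carrying a GRP78-based luciferase sensor; 16 h compound incubation. Luminescence end-point read 10 min after Bright-Glo addition at room temperature.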
Vif-APOBEC3F blk = inhibitors of Vif-A3F interaction. Potency, µM (series often up to 46.1 µM). actives 0.2% (n = 390,000). HeLa A3F-eYFP + Vif (tagged APOBEC3F with the HIV-1 protein that degrades it), YFP fluorescence increase; also: nearly all actives have a fitted effect of over 65% in size
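HeLa cells stably expressing A3F-eYFP plus Vif, plated and incubated overnight at 37 deg C, then exposed to compounds overnight at 37 deg C. Blocked degradation read as raised yellow fluorescence (Ex 488/Em 500-530).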
Vif-APOBEC3G blk = blocks the Vif interaction with human APOBEC3G | Q9HC16 | Potency, µM (doses to about 46.1 µM), usual class: inhibitors | HeLa A3G-eYFP + Vif (tagged APOBEC3G with the HIV-1 protein that degrades it), YFP fluorescence, overnight | actives 0.076% (n = 410,000); also: nearly all actives have a fitted effect of over 60% in size
Target sequence (Q9HC16 whole entry, looked up): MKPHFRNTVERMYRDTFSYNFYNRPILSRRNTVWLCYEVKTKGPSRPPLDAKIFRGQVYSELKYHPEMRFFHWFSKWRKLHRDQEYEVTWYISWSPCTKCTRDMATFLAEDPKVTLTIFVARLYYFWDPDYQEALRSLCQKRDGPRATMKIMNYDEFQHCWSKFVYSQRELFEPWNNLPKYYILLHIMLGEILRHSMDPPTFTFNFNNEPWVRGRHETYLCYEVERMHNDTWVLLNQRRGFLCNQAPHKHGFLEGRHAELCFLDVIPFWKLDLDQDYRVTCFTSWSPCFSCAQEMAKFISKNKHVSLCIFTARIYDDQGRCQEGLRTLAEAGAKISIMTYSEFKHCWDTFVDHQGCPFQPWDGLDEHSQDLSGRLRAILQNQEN
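HeLa cells stably expressing Vif and C-terminally eYFP-tagged A3G, seeded overnight at 37 deg C, then exposed to compound by pintool overnight at 37 deg C. Rise in yellow fluorescence (Ex 488/Em 500-530, Acumen) marks blocked Vif-driven A3G degradation.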
Hits are given with their value; n = inactive; u = inconclusive; x = no result given. The list is not random: actives were taken first. Their share in the collection is about 1.3%. Unless noted, calls follow the shape of the dose curve; as a rule, active = well fitted curve in the direction sought with a large enough effect; inconclusive = small, poorly fitted or top-dose-only effect, or another doubt; inactive = no such curve, though single readings can be large; an effect the other way counts as inactive or inconclusive.

SMILES | 12-LOX inh | TRPML1 ag | TRPML1 inh | GRP78 ERSR act | Vif-APOBEC3F blk | Vif-APOBEC3G blk
Cc1nc2cc(NC(=O)C(C)(C)Oc3ccc(Cl)cc3)ccc2o1 | n | x | x | x | x | x
c1ccc(CN2CCN(c3nc(NCc4ccco4)c4ccccc4n3)CC2)cc1 | 40µM | n | n | n | n | n
CCN1CCc2c(sc(NC(=O)c3ccc(S(=O)(=O)N4CCCC4)cc3)c2C(=O)NC)C1 | n | n | n | n | u | n
O=C(NCCc1ccccc1)Nc1ccc2nc(NS(=O)(=O)c3ccccc3)sc2c1 | n | x | x | x | x | x
COc1ccc(C(=O)NC2CCCCCC2)cc1OC1CCN(C(C)=O)CC1 | n | n | n | n | n | n
COc1cc([C@H]2[C@@H]3CCCC[C@]3(O)CCN2Cc2cccc(F)c2)ccc1O | n | x | x | x | x | x
N#CCCCSc1nnc(-c2c[nH]c3ccccc23)n1C1CC1 | n | x | x | x | x | x
Cc1noc(C)c1-c1cc2cc(CN(C)C)oc2c(N2CCN(Cc3ccccc3)CC2)n1 | n | x | x | x | x | x
O=S(=O)(c1ccc(SCc2nnc(-c3ccccc3)o2)nc1)N1CCCC1 | n | x | x | x | x | x
COC(=O)/C=C1\SC(=Nc2ccc(Cl)c(Cl)c2)NC1=O | u | n | n | n | n | n
O=C(Nc1nnc(-c2ccco2)o1)c1ccc(Cl)cc1 | 25.1µM | n | n | n | n | n
CCOC(=O)NNC(=S)NCC1CCCO1 (stereo not drawn) | 6.31µM | x | x | x | x | x
C/C(=N\NC(=S)NCc1ccccc1)c1ccc(C)o1 | 16µM | n | n | n | u | n
CCc1ccccc1N1CC(c2nc3ccccc3n2CCC2CCCCC2)CC1=O (stereo not drawn) | 28.2µM | n | n | n | n | n
O=C(NCC(O)c1ccccc1)c1ccc(CNS(=O)(=O)c2ccccc2)cc1 (stereo not drawn) | n | x | x | x | x | x
CCCOc1ccccc1/C=C1/C(=O)ON=C1C | 39.8µM | x | x | n | n | n
O[C@@H]1CO[C@H]2[C@@H]1OC[C@@H]2n1nnnc1SC1CCCC1 | 63µM | x | x | x | x | x
CCS(=O)(=O)CC(=O)NC(C)c1ccc(OCCC(C)C)cc1 (stereo not drawn) | n | x | x | x | x | x
Cc1ccc2nc(/C(C#N)=C/c3ccc(-c4cccc(Cl)c4)o3)[nH]c2c1 | n | u | n | n | 3.2µM | 7.9µM
CC(CCc1ccccc1)NC(=O)C(=O)NCc1n[nH]c(=O)c2ccccc12 (stereo not drawn) | n | x | x | x | x | x
COc1ccccc1/C=C/C(=O)NC(=S)NCC1CCCO1 (stereo not drawn) | 39.8µM | n | n | n | u | n
CCCCCC(=O)c1c(O)cc(OC)c(Cl)c1O | n | x | x | n | x | x
NS(=O)(=O)c1ccc(CCNC(=O)CNCCc2ccccc2)cc1 | 0.63µM | n | n | n | n | n
Cc1nccn1CCc1nc2cc(NC(=O)CC(C)C)ccc2n1C | n | x | x | x | x | x
O=C1CN(c2nc(-c3ccccc3)nc3ccccc23)CCN1 | n | x | x | x | x | x
SMILES | 12-LOX inh | TRPML1 ag | TRPML1 inh | GRP78 ERSR act | Vif-APOBEC3F blk | Vif-APOBEC3G blk
c1ccc2[nH]c(NN=C3CCCCCC3)nc2c1 | n | n | n | n | 22.4µM | n
CCCCn1nc(C(=O)N2CCCSc3ccccc32)c2ccccc2c1=O | n | x | x | x | x | x
O=C(N/N=C/c1cccc2ccccc12)c1cccnc1 | 11µM | x | x | n | n | n
COc1ccc(CCN(C)C/C=C/c2ccccc2[N+](=O)[O-])cc1OC | 0.891µM | n | n | n | n | n
Cc1cc(C)c2c(CN3CCC(C)CC3)cc(=O)oc2c1 | 45µM | n | n | n | n | n
COc1cc(/C=C2\SC(=Nc3ccc(Cl)c(C(=O)O)c3)NC2=O)c(Br)c(Br)c1O | u | 67.2 | n | n | u | n
Cc1ccc(O)c(NC(=O)c2cc(-c3ccccc3Cl)on2)c1 | n | n | n | u | u | n
COc1ccc(S(=O)(=O)N2CCN(C(=O)C3COc4ccccc4O3)CC2)cc1 (stereo not drawn) | 39.8µM | n | n | n | n | n
COc1ccc(Nc2nc(-c3ccccc3O)nc3ccccc23)cc1 | n | n | n | n | n | n
COc1ccc(-c2nonc2NC(=O)c2ccc(OCC(C)C)cc2)cc1OC | n | x | x | x | x | x
CCCCCCn1c(-c2cccs2)n[nH]c1=S | 28.2µM | n | n | n | u | n
CNc1nc(-c2[nH]c(C)c(C(=O)OC)c2C)cs1 | 20µM | x | x | x | x | x
CN(CC(=O)Nc1ccccc1Br)Cc1ccccc1N1CCCCC1 | n | x | x | x | x | x
CC1CCc2sc(C(=O)N/N=C/c3ccc(O)cc3)cc2C1 (stereo not drawn) | 28µM | x | x | n | n | n
c1ccc2c(-c3ccn[nH]3)cccc2c1 | 25.1µM | x | x | x | x | x
O=C(Nc1ccccc1)N1CCC(N2CCN(Cc3ccccn3)C(=O)C2=O)CC1 | n | x | x | x | x | x
O=C1OC(c2ccccc2)(c2cc(Br)ccc2O)c2ccccc21 (stereo not drawn) | 45µM | n | n | n | n | n
O=c1c2cc(F)ccc2sn1-c1ccccc1Cl | 0.45µM | n | n | n | n | n
Cc1ccc(-c2noc(-c3ccc(Br)o3)n2)cc1 | n | x | x | x | x | x
Cc1ccc2nc(/C(C#N)=C/c3ccc(O)c(O)c3)[nH]c2c1 | 7.1µM | n | n | n | u | u
O=c1c2ccccc2sn1-c1ccc(F)cc1 | u | n | n | n | n | n
O=S(=O)(NCC1(N2CCOCC2)CCCCC1)c1ccccc1Cl | n | n | n | n | n | n
Cc1ccc(-c2cc(C(=O)Nc3ccccc3C)c3ccccc3n2)o1 | 5µM | n | n | n | n | n
Cc1nn(-c2ccc(F)cc2)c(C)c1[C@@H]1C=C[C@@H](NC(=O)CC(C)(C)CC(=O)O)C1 | 20µM | x | x | x | x | x
Cc1[nH]c(=S)sc1Cc1ccc(Cl)c(Cl)c1 | 31.6µM | x | x | x | x | x
SMILES | 12-LOX inh | TRPML1 ag | TRPML1 inh | GRP78 ERSR act | Vif-APOBEC3F blk | Vif-APOBEC3G blk
CCn1cc(C(=O)NC(=S)Nc2ccccc2Br)cn1 | 28µM | n | n | n | n | n
CCS[C@H]1CCN2C(=O)c3cc(-c4ccc(F)cc4F)ccc3NC(=O)[C@H]12 | 44.7µM | x | x | x | x | x
O=C(O)CCN1C(=O)/C(=C/c2ccc(-c3nc4ccccc4s3)o2)SC1=S | 39.8µM | n | n | n | n | n
COc1cc([N+](=O)[O-])ccc1-c1ccc(/C=C2\C(=O)ON=C2c2ccccc2)o1 | u | n | n | n | n | n
NC(=S)N/N=C1\CCCCC1c1nccc2ccccc12 (stereo not drawn) | n | x | x | x | x | x
FC(F)Sc1ccc(NC(=S)NC(c2ccccc2)c2ccccc2)cc1 | 39.8µM | n | n | n | n | n
